Assay [1] in a line: APR_HepG2_P-H2AX_72hr: Apredica 72-hour HepG2 Assay for H2AX Phosphorylation (AID 2282916).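 Note: phospho-histone H2A.x immunostain intensity per cell marking DNA damage.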 The settings on record: imaging, actives raise or lower the signal. The gist of the method:
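Readout: phospho-H2A.x immunofluorescence (FITC secondary) plus Hoechst nuclear stain, high-content imaging at 20x, six fields/well. HepG2, 72 hr compound exposure, 0.39–200 uM, final DMSO 0.5% v/v. Gain or loss fitted relative to DMSO baseline.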

Assay [2] in a line: APR_HepG2_MitoMembPot_72hr: Apredica 72-hour HepG2 Assay for Mitochondrial Membrane Potential (AID 2282917). Conditions: imaging, actives raise or lower the signal. The method in brief: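 Membrane potential read by MitoTracker Red CMXRos (250 nM, 30 min, pre-fixation) fluorescence imaging of HepG2 after 72 hr exposure. Ten concentrations, 0.39–200 uM, duplicate wells, 0.5% DMSO; fitted in both directions against DMSO baseline.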

A short description of assay [3]: APR_HepG2_MitoticArrest_72hr: Apredica 72-hour HepG2 Assay for Mitotic Arrest (AID 2282918). Conditions: high-content imaging, actives raise or lower the signal. The gist of the method: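 HepG2 cells were exposed for 72 hr to compound at 0.39–200 uM (10 concentrations, duplicate) in 0.5% v/v DMSO, fixed in 3.7% formaldehyde, immunostained for phospho-histone H3 with Hoechst 33342 and imaged by high-content fluorescence; bidirectional fits versus DMSO.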

Assay [4] in a line: APR_HepG2_MicrotubuleCSK_72hr: Apredica 72-hour HepG2 Assay for Microtubule CSK Stabilty (AID 2282919). Conditions: HepG2 microtubule cytoskeleton, high-content imaging, actives raise or lower the signal. The gist of the method:
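High-content imaging of alpha-tubulin staining in fixed HepG2 cells after 72 hr treatment with ten concentrations from 0.39 to 200 uM (0.5% DMSO). Fitting was bidirectional against DMSO; taxol served as positive control.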

Assay [5] is described as follows: APR_HepG2_P-H2AX_24hr: Apredica 24-hour HepG2 Assay for H2AX Phosphorylation (AID 2282920). Conditions: high-content imaging, actives raise or lower the signal. The gist of the method:
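HepG2 human liver cells were exposed for 24 hr to compounds at 0.39–200 uM in duplicate, with 0.5% v/v DMSO final. Fixed cells were immunostained for phospho-histone H2A.x plus Hoechst 33342, imaged by HCS fluorescence, and fitted bidirectionally against DMSO.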

The nature of assay [6]: APR_HepG2_StressKinase_72hr: Apredica 72-hour HepG2 Assay for Stress Kinase (AID 2282921). The settings on record: HepG2 stress kinase (phospho-c-Jun) imaging, actives raise or lower the signal. The method in brief: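 Phospho-c-Jun immunofluorescence measured by high-content imaging at 20x, six fields per well; bidirectional curve fitting against DMSO as baseline. Dosing: 0.39–200 uM, 72 h, 0.5% DMSO final.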

Assay [7] in a line: APR_HepG2_StressKinase_24hr: Apredica 24-hour HepG2 Assay for Stress Kinase (AID 2282922). The settings on record: HepG2 stress kinase (phospho-c-Jun) imaging, actives raise or lower the signal. The method in brief: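 High-content imaging of phospho-c-Jun immunofluorescence in fixed, permeabilized HepG2 cells after 24 h dosing. Ten concentrations, 0.39 to 200 uM, run in duplicate at 0.5% v/v DMSO; gain or loss of signal versus DMSO.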

The nature of assay [8]: APR_HepG2_p53Act_72hr: Apredica 72-hour HepG2 Assay for p53 Activation (AID 2282923).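 Note: average cellular p53 protein immunofluorescence intensity in HepG2 cells.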 The settings on record: high-content imaging, actives raise or lower the signal. The gist of the method:
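Readout: p53 immunofluorescence quantified by automated high-content imaging at 20x, six fields per well, nuclei located via Hoechst. Dosing ran 72 hr over ten concentrations from 0.39 to 200 uM; bidirectional curve fitting against DMSO baseline.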

Assay [9] can be described thus: APR_HepG2_MitoMass_72hr: Apredica 72-hour HepG2 Assay for Mitochondrial Mass (AID 2282924).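 Note: MitoTracker Red CMXRos stain intensity per cell imaged as mitochondrial mass.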 Conditions: high-content imaging, actives raise or lower the signal. The method in brief:
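Readout is imaged MitoTracker Red (250 nM, 30 min, pre-fixation) signal, fitted bidirectionally against DMSO baseline. Human HepG2 liver cells received compound 0.39–200 uM in duplicate for 72 hr, final DMSO 0.5%.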

Assay [10] is described as follows: APR_HepG2_NuclearSize_72hr: Apredica 72-hour HepG2 Assay for Nuclear Size (AID 2282925). Conditions: high-content imaging, actives raise or lower the signal. The gist of the method:
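Nuclear size was read by high-content imaging of Hoechst 33342 stain after formaldehyde fixation. Compounds ran 72 h on HepG2 at 0.39 to 200 uM, with final DMSO 0.5% v/v. Curves fitted both directions relative to DMSO control.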

The source made the active and inactive calls. Rule for the calls: active = hit-call score of the fitted dose curve at least 0.9, where 1 is the maximum; inactive = score below 0.9.

The AC50 is the midpoint of the concentration-response curve, whichever way the signal moves.

Take `COC(=O)[C@H]1[C@H]2C[C@@H]3c4[nH]c5cc(OC)ccc5c4CCN3C[C@H]2C[C@@H](OC(=O)c2cc(OC)c(OC)c(OC)c2)[C@@H]1OC`: the AC50 is 23.9 µM (active) in assay [1]; 48 µM (active) in assay [2]; 16.3 µM (active) in assay [3]; 39.4 µM (active) in assay [4]; 30.1 µM (active) in assay [5]; 55.1 µM (active) in [7]. Besides, the half-maximal activity concentration (AC50) in [8] was 24.6 µM (active); in assay [9] it was 28.8 µM (active). For the same compound, the compound was called inactive in [6] and in [10].
Turning to `CN(C)CCCN(C)CCCN(C)C`, the result in [1], in [2], in [3], in [4], in assay [5] and in assay [6] was inactive. Besides, the call in [7], in assay [8], in assay [9] and in assay [10] was inactive.
`O=C1c2c(O)cccc2Cc2cccc(O)c21`: the call in assay [1], in assay [3], in assay [4], in assay [5], in assay [6] and in assay [7] was inactive. In addition, the outcome in [8], in assay [9] and in [10] was inactive. In [2], the AC50 is 19.3 µM (active).
As for `O=C1OC(c2ccc(O)cc2)(c2ccc(O)cc2)c2ccccc21`, the AC50 in [1] was 31 µM (active); in [3] it was 50.9 µM (active); in [4], 97.3 µM (active); in [5], 73.3 µM (active); in [6], 40 µM (active); in assay [8], 29.2 µM (active). Besides, the AC50 in [9] is 102 µM (active). For the same compound, the compound was classed as inactive in [2], in assay [7] and in assay [10].
Turning to `Oc1ccc(O)cc1`, the compound was classed as inactive in [1], in [2], in assay [3], in assay [4], in assay [5] and in assay [6]. The call in assay [7] was inactive. For the same compound, the concentration at half-maximal activity (AC50) in [8] is 91.9 µM (active); in assay [9], 46.3 µM (active); in assay [10], 67.8 µM (active).
For the compound `O=C(O)CN(CC(=O)O)CC(=O)O`, the result in [1], in [2], in assay [3], in assay [4], in [5] and in assay [6] was inactive. The outcome in assay [7], in [8], in [9] and in assay [10] was inactive.
For `CCCCC(CC)COC(=O)CCCCCCCC(=O)OCC(CC)CCCC` (stereo not given), the call in assay [1], in [2], in assay [3], in assay [4], in assay [5] and in [6] was inactive. Also, the compound was classed as inactive in [7], in assay [8], in assay [9] and in assay [10].
On to `OCC(O)CO`, for which the compound was classed as inactive in assay [1], in [2], in [3], in assay [4], in assay [5] and in assay [6]. For the same compound, the compound was called inactive in [7], in [8], in assay [9] and in [10].
On to `O=C(O)CC(O)(CC(=O)O)C(=O)O`, for which the compound was classed as inactive in assay [1], in [2], in assay [3], in [4], in assay [5] and in assay [6]. Moreover, the outcome in assay [7], in [8], in assay [9] and in [10] was inactive.
With `COC(=O)CCC(=O)OC`, the compound was called inactive in assay [1], in assay [2], in assay [3], in assay [4], in [5] and in [6]. The outcome in [7], in assay [8], in assay [9] and in [10] was inactive.
`CN(C)C(=O)NC1(c2ccccc2)CCN(CCC[C@]2(c3ccc(Cl)c(Cl)c3)CCCN(C(=O)c3ccccc3)C2)CC1`: the concentration at half-maximal activity (AC50) in assay [1] was 15.1 µM (active); in [2], 25.4 µM (active); in [3], 9.82 µM (active); in assay [5], 22.5 µM (active); in assay [6] it was 25 µM (active); in assay [8], 10.3 µM (active). The result in assay [4], in assay [7], in [9] and in assay [10] was inactive.
`CCCC[C@H]1CN(CC2CCOCC2)C(=O)OC12CCN(C1(C)CCN(C(=O)c3c(C)ncnc3C)CC1)CC2`: the compound was classed as inactive in assay [1], in assay [2], in [3], in [4], in [5] and in assay [6]. The compound was called inactive in [7], in [8], in assay [9] and in [10].
On to `CC(C)(C)c1ccccc1`, for which the compound was classed as inactive in assay [1], in assay [2], in assay [3], in [4], in assay [5] and in assay [6]. Moreover, the call in assay [7], in [8], in [9] and in [10] was inactive.
With `CC(C)c1cccc(C(C)C)c1NC(=O)NS(=O)(=O)c1cc(C(C)(C)O)co1`, the call in assay [1], in assay [2], in assay [3], in assay [4], in assay [5] and in [6] was inactive. The call in [7], in assay [8], in [9] and in assay [10] was inactive.
As to `CCc1nc(N)nc(N)c1-c1ccc(Cl)cc1`, the figures for the concentration at half-maximal activity (AC50) in assay [1], in [3] and in [8] were 67.6 µM (active), 110 µM (active) and 3.77 µM (active), respectively. Besides, the compound was classed as inactive in assay [2], in assay [4], in assay [5], in [6], in assay [7] and in assay [9]. Further, in assay [10], the compound was classed as inactive.
On to `CCCCC(CC)CO` (stereo not given), for which the compound was classed as inactive in assay [1], in [2], in assay [3], in assay [4], in assay [5] and in assay [6]. Further, the compound was called inactive in [7], in [8], in [9] and in [10].
`OCC(CO)n1cnc(-c2ccc(F)cc2)c1-c1ccnc(Oc2ccccc2)n1`: the call in assay [1], in [2], in assay [3], in assay [4], in assay [5] and in assay [6] was inactive. In addition, the compound was classed as inactive in [7], in assay [8], in assay [9] and in assay [10].
Consider `Cc1ccc(C(C)(C)C)c(O)c1`, for which the AC50 in assay [1] was 105 µM (active); in assay [2], 111 µM (active); in [3], 100 µM (active); in assay [5], 110 µM (active). The call in [4], in assay [6], in assay [7], in [8], in [9] and in assay [10] was inactive.
Turning to `CC(=O)S[C@H](C(=O)N[C@H]1Cc2ccccc2[C@H]2CCC[C@@H](C(=O)O)N2C1=O)C(C)C`, the compound was classed as inactive in assay [1], in assay [2], in [3], in [4], in assay [5] and in [6]. Besides, the outcome in assay [7], in assay [8], in assay [9] and in assay [10] was inactive.

Source of the values: PubChem BioAssay (EPA / NIEHS).
